Experimental data reported in PubChem BioAssay AID1347426 (Functional Genomics Laboratory (NCATS/FGL), 2020).
Out of some 31,000 sequences screened, about 1,400 (4.5%) were called active. This is one part of a sample in which actives are shown more often than they occur.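 The calls were made as follows: active = median seed-adjusted z-score above 1 or below -1; inactive = the rest.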

Assay: Novel Modifiers of Survival Motor Neuron (SMN) Protein: Gene Identification via Genome-wide siRNA Screen;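 also: luminescence tracks full-length SMN protein made from the SMN2 reporter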
Conditions: HEK293T SMN2-luciferase reporter, siRNA knockdown, 72 h; actives lie on both sides
How it was run: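 HEK293T cells stably carrying an SMN2 promoter/splicing cassette–luciferase reporter were reverse-transfected with 1 pmol siRNA per well (druggable-genome library, 3 siRNAs per gene) and grown 72 h at 37 °C. Luminescence, normalized to negative-control siRNA and log10-transformed, was scored as MAD.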

Sequence | median seed-adjusted z-score
CUAAUGAGUUUGUCUAAUATT against PKDREJ | 0.376 (inactive)
AGCUAACAGCGGCUCAAGATT against NR1H2 | 0.069 (inactive)
AUGUACAAGUGUCAGCUAATT against VEGFC | -0.41 (inactive)
AGACCAUCCCUAACGGAUATT against PRELP | -0.0579 (inactive)
CCACUGUACUGAGUGACCATT against HECTD3 | 0 (inactive)
CACUAAUCGUGAGCAUGGATT against XRCC5 | -1.11 (active)
ACCCAACUCUUACUCUUAATT against RNF7 | -1.18 (active)
GCAGAAGAAAGAACCCGUUTT against DYNC1I1 | -0.716 (inactive)
CUAUCCAACUCAAACGAUUTT against USP9Y | 0.012 (inactive)
CGAUAUCUGACGCAGCUAATT against RPS6KA2 | 0.139 (inactive)
UCAUCUUCAUCGACCGGAATT against AGPAT1 | -1.38 (active)
GGCCGCUGCUUGUUUGUCATT against SLC13A3 | 0.0434 (inactive)
AUCAAGUCUUCUUACAAGATT against VDAC2 | 0.648 (inactive)
CAACAAGUGUCUAAAUGUUTT against GNG11 | 0.00609 (inactive)
GAAUCAAGAAUUAAAGACATT against PIPOX | 1.06 (active)
GGCACGUCCUGUUACACCATT against LMO4 | -0.067 (inactive)
GAACUUCAUAGUACAGCGATT against CTNNAL1 | 0.229 (inactive)
GAGACUCUGUGGACGUAAATT against ZNF101 | 0.336 (inactive)
CCUCGUCCGUAGUCUCCUUTT against ADRB1 | 1.06 (active)
GAGCUAUAAUCAGACCUGUTT against ART5 | -0.354 (inactive)
UGACGUAGGCAUAAACGGATT against PCDH11Y | 0.186 (inactive)
GCUGUGAAAUUGUUUCGAATT against IREB2 | 0 (inactive)
GAGCAGAACCGCAUCAUAUTT against UCN | -0.472 (inactive)
GCAUGGUCUUUCUACUUGUTT against TUBB2A | 1.03 (active)
GCAUAGAGGAGAUCUGUGATT against PROC | -0.228 (inactive)
CAAGAGCAAGCAAACCUAATT against OLR1 | 0 (inactive)
GAGUGGACUGGGCAAAUCATT against 3-Sep | 0.0683 (inactive)
GGAUCACGCAGCUCAAGAUTT against TBX1 | -0.744 (inactive)
AGAUCGACGUGAUCAAGCATT against GNAS | -0.531 (inactive)
CCAUCGGACUGACAGUGAATT against COPZ1 | -1.02 (active)
